The whole screen tested about 290,000 compounds, of which about 3,000 (1%) were called active. The sample holds actives, similar compounds and a random draw of the others, so the mix is not that of the screen. A number with no mark means an inactive call. No stated cut-off is given here; in the data, active means inhibition mostly above about 36% (no sharp cut-off); inactive means mostly below about 34%.
test: NOD1 signaling inhibitors, primary screen, cell-based, luminescence, uHTS (AID 1578); conditions: NOD1-driven NF-kB luciferase reporter cells, at 4 µM, stronger effect = higher value;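 further: HEK-293T reporter cells stimulated with the NOD1 agonist gamma-tri-DAP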

SMILES	inhibition
CCOC(=O)c1c(C)oc2c1c(C=NC1CCS(=O)(=O)C1)c(O)c1ccccc12 (configuration not stated)	75.8% (active)
CC(NC(=O)c1ccccc1Cl)C1CC2CCC1C2 (configuration not stated)	-16.6%
O=C(Nc1ccc(C(=O)N2CCCC2)cc1)c1ccc(F)cc1Cl	-14%
N#Cc1ccc(-n2c(-c3ccccc3)nnc2-c2ccccc2)cc1C#N	42.1% (active)
O=C(O)CCCNC(=O)c1cncc(O)c1	15.1%
Cc1ccc(C)c(C(=O)CN2C(=O)CCC2=O)c1	-14.2%
O=C1C2CC=CCC2C(=O)N1Cc1ccccc1Cl (configuration not stated)	-2.8%
C=CCOc1ccc(C(=O)/C=C2/C(=O)Nc3ccccc32)cc1	1.1%
CCO[C@@H]1OC(C(=O)N2CCN(C)CC2)=C[C@H](c2csc3ccccc23)[C@H]1CCCO	-18%
Cc1cc(NC(=O)C(C)SCC(=O)N(C)CC(=O)Nc2ccc(Br)cc2C)no1 (configuration not stated)	-22.8%
O=C(O)c1cccc(-c2nc3ccccc3[nH]2)c1	61.9% (active)
O=[N+]([O-])c1cc2c(cc1/C=N/Nc1nc(Nc3ccccc3)nc(N3CCCCC3)n1)OCO2	-23%
C/C(=N\Nc1ncc(Cl)cc1Cl)c1ccc(C#N)cc1	-40.4%
COc1ccc(C(=O)/C=C/C(=O)N(CC(=O)NC2CCCCC2)Cc2ccc(F)cc2)c(O)c1	16.3%
CN(C)S(=O)(=O)c1cccc(NC(=S)N/N=C/c2ccc(O)c(O)c2O)c1	56.3% (active)
CCOC(=O)C(=Cc1cc(=O)c(OC)co1)C(=O)OCC	-12.3%
CC(C)(C)c1[nH]nc2c1C(c1ccsc1)C(C#N)=C(N)O2 (configuration not stated)	59.2% (active)
CCN1C(=O)CSc2ccc(C(=O)NCc3ccco3)cc21	-21.5%
O=C(N/C(=C\c1cccs1)C(=O)N1CCOCC1)c1ccco1	-12.2%
CC[C@@H]1CC=C[C@H]2[C@H]1C(=O)N(Cc1ccccc1)[C@H]2c1ccc(C(F)(F)F)cc1	-2.1%
COc1ccc(C(=O)CN2C(=O)c3ccccc3C2=O)cc1	-9.8%
NC(=S)NNc1ccnc2cc(Cl)ccc12	-8.6%
COc1cc(C)c(C)cc1S(=O)(=O)n1c(C)nc2ccccc21	-11.1%
COCCn1c(C)cc(C2=NNC(=Nc3ccc(Cl)cc3Cl)SC2)c1C	13.9%
CCN(C(=O)COC(=O)c1cccnc1Nc1ccccc1F)C1CCS(=O)(=O)C1 (configuration not stated)	-22.9%
O=[N+]([O-])/C=C/c1ccc2c(ccn2Cc2ccccc2)c1	-4.4%

SMILES	inhibition
CCOC(=O)c1sc2nc[nH]c(=O)c2c1C	4.3%
CCOC(=O)C1=C(CC)Nc2ccccc2N=C1NC(=O)CCN1C(=O)C2CCCCC2C1=O (configuration not stated)	-14.8%
Cc1nc(N2CCOCC2)nc(OCCN(C)C)c1[N+](=O)[O-]	-6.3%
COCCn1c(=S)[nH]c2cc(C(=O)N3CCN(c4cccc(Cl)c4)CC3)ccc2c1=O	13.3%
CCc1ccc(OCC(=O)N/N=C(\C)c2ccccc2OC(F)F)cc1	-2.9%
COc1ccc(-c2cc(C(F)(F)F)nc(-n3cncn3)n2)cc1	18.2%
CCOC(=O)c1cc2c(ccn2C)n1CC(=O)N1C(C)CCCC1C (configuration not stated)	5.8%
Cc1ccc2nc(SCc3ccccc3)c(C=O)c(=O)n2c1	-41.8%
O=C(CC1Sc2ccccc2NC1=O)OC(C(=O)NCCc1ccccc1)c1cccnc1 (configuration not stated)	3.7%
O=C(O)COc1ccccc1/C=N/NC(=O)c1cc(-c2ccccc2)nc2ccccc12	-11.3%
CCC(=O)N1c2ccc(S(=O)(=O)N3CCN(c4ccccc4Cl)CC3)cc2CC1C (configuration not stated)	8.1%
COc1ccc(S(=O)(=O)N2CCc3ccccc32)cc1C(=O)OCC(=O)c1c(N)n(C)c(=O)n(C)c1=O	-11.1%
CCOC(=O)N1CCN(S(=O)(=O)/C=C/c2ccccc2)CC1	9.2%
Fc1ccc(CSc2nnc3ccccn23)c(Cl)c1	-35.7%
COc1ccc(/C(N)=N/OC(=O)c2cccs2)cc1OC	-61.8%
CCOC(=O)c1c(C)c2c(=O)[nH]cnc2n1-c1ccccc1	32.5% (active)
COc1cccc(/C=N/Nc2ccc(C(=O)O)cc2)c1O	104% (active)
CC(C)(C)c1nc2cc(Cl)c([N+](=O)[O-])cc2o1	-22.4%
COc1ccccc1-c1nc(C#N)c(N2CCN(Cc3ccccc3)CC2)o1	13.8%
CSc1nc2ccc(NC(=O)c3ccco3)cc2s1	-41.5%
O=C(Nc1ccc(S(=O)(=O)Nc2ccccc2)cc1)c1ccc(CN2CCOCC2)cc1	76.1% (active)
Cc1nn(-c2nc3ccccc3[nH]2)c(=O)c2ccccc12	94.4% (active)
CCN(C(=O)Cn1c(=O)oc2ccccc21)c1cccc(C)c1	2.1%
COc1ccc(/C(O)=C2/C(=O)C(=O)N(c3ccccn3)C2c2ccc(C(C)C)cc2)cc1 (configuration not stated)	-7.2%
COc1cc(/C=N/NC(=O)c2ccncc2)ccc1OC(=O)c1ccco1	29.2%
CCOc1ccc(/C=C/c2nc(C#N)c(NCCCN(C)C)o2)cc1	2.8%

SMILES	inhibition
CCC(=O)Nc1nc2ccccc2n1Cc1ccc(Cl)cc1	101% (active)
COc1ccc(N2CC(C(=O)N3CCN(C)CC3)CC2=O)cc1 (configuration not stated)	3.9%
COc1ccc(C(=O)Nn2c(SCC(=O)NCc3ccccc3)nc3ccccc3c2=O)cc1	18.4%
Cc1ccc2[nH]cc(/C=C/c3cc[n+](C)cc3)c2c1	4.2%
CC(=O)N1CCOc2cc(S(=O)(=O)N3CCN(c4ccccc4)CC3)c(Cl)cc21	-30.8%
CC(C)(C)c1ccc(C(=O)OC/C(O)=C(\C#N)c2nc3ccccc3s2)cc1	92% (active)
NNC(=O)c1csc(Cc2c(Cl)sc3ccc(Cl)cc23)n1	11.9%
Cc1ccc(-n2c(SCC(=O)N3CCCCC3)nc(O)c(Cc3ccccc3)c2=O)cc1	-18.9%
COc1cccc(-n2c(SCC#N)nnc2-c2cnccn2)c1	5.2%
Cc1ccsc1/C=N/NC(=O)c1cc(-c2ccncc2)nc2ccccc12	69.5% (active)
Cc1ccnc(Cc2ccccc2)n1	-4.5%
Cc1cc(C)cc(NC2=C(N)C(=O)c3ccccc3C2=O)c1	-4.5%
COc1ccc(CN(C)C(=O)c2cnc(OC)cc2C(F)(F)F)c(OC)c1	1%
COc1ccc(/C=C/c2ccc3c(Br)ccc(O)c3n2)cc1	0.6%
Clc1ccc(CN2CCc3c([nH]c4ccccc34)C2)cc1Cl	-1.2%
CN(CCO)c1ccc(/C=N/Nc2nncc3ccccc23)cc1	57.1% (active)
O=C(Nc1cccnc1)Nc1cc(Cl)cc(Cl)c1	76.8% (active)
Brc1ccc(CNCC2CCCO2)cc1 (configuration not stated)	64.4% (active)
Cc1ccc(N=Nc2ccc3ccccc3c2O)cc1	19%
[O-]/[N+](=C/c1ccc(F)cc1)c1ccc(Cl)cc1	-85.9%
COc1cccc(OC)c1-c1nn(-c2ncc(C(F)(F)F)cc2Cl)c(=O)o1	-7.3%
C[C@@H]1CC=C[C@H]2[C@H]1C(=O)N(Cc1ccccc1)[C@H]2c1ccc(-c2ccoc2)cc1F	-2.6%
CN(C)c1ccc(/C=C/c2ccc3ccccc3[n+]2C)cc1	43.8%
c1ccc2c(c1)N1CCCN=C1N2CCN1CCCCC1	-32.5%
CCOC(=O)/C(=N\Nc1ccccc1)S(=O)(=O)c1ccccc1	0.6%
COc1ccc(/C=C/c2ccc3cccc(O)c3n2)c(OC)c1OC	16.5%

SMILES	inhibition
COc1ccc(C(=O)NCCOC(C)C)cc1OC1CCN(C(C)=O)CC1	-13.7%
CN(C)c1ccc(/C=C2\SC(=O)N(CCc3nnc(N)s3)C2=O)cc1	68% (active)
CCOC(=O)/C(=C\c1ccccc1)C(=O)c1cc(C(C)=O)c(Nc2ccccc2)s1	57.5%
Cc1ccc(NC(=O)C(=O)NCc2ccccn2)cc1	-47.6%
Cc1ccc(Cl)cc1N1CCN(S(=O)(=O)c2ccc3[nH]c(=O)ccc3c2)CC1	5.1%
O=C(CSc1nnc(NC2CCCCC2)s1)Nc1ccc2c(c1)C(=O)c1ccccc1C2=O	-43.3%
CC(=O)CSc1ncnc2sc3c(c12)CCC3	13.2%
Cc1ccc(S(=O)(=O)Cc2ccc(C(=O)N3CCN(c4cccc(C)c4C)CC3)o2)cc1	27.1%
COc1ccc(C(=O)NC(=S)N(C)Cc2ccccc2)cc1Br	45% (active)
CCCCCNC(=O)c1c[nH]c2ccc(S(=O)(=O)N3CCC4(CC3)OCCO4)cc2c1=O	-39.2%
Cc1cc(-c2ccc(C)c(S(=O)(=O)N3CC(=O)Nc4ccccc43)c2)on1	-2.5%
O=C1c2ccccc2C(=O)C12OC2c1cccc2ccccc12 (configuration not stated)	-22.4%
CCc1ccc(C(=O)COC(=O)C(CCSC)NC(=O)c2ccccc2)cc1 (configuration not stated)	16.6%
Cc1ccc(O)c(C(=O)c2cc(C#N)c(=O)n(Cc3ccccc3)c2)c1	-10.3%
COc1cc(C(=O)OCC(=O)Nc2cc(C)on2)ccc1OCc1ccccc1Cl	-69.5%
Oc1ccc(-c2cn3ccccc3n2)cc1O	1.7%
CCOC(=O)c1c(C2CC2)csc1NC(=O)COC(=O)c1cc(OC)c(OC)cc1[N+](=O)[O-]	-39.9%
COC(=O)c1sc(=S)n(Cc2ccccc2)c1C	5%
COc1ccc(-c2csc(N3CCN(c4cc(C)nc5ccccc45)CC3)n2)cc1OC	54.5% (active)
O=C(Oc1ccc(Cl)c2cccnc12)c1cccc([N+](=O)[O-])c1	-6.9%
O=C(Nc1ccc(Cl)cc1)Nc1cccnc1	-14.9%
O=C(COC(=O)COc1ccccc1[N+](=O)[O-])Nc1ccccc1Br	9.3%
Cc1nn(C)c(Cl)c1NC(=O)OCc1ccc(Cl)cc1Cl	68.3% (active)
COc1cc(N=CC2=C(O)c3ccccc3C2=O)cc(OC)c1	-21.7%

From PubChem BioAssay AID1578 (Sanford-Burnham Center for Chemical Genomics, 2009)
